Shown is part of a subset that was picked to be rich in hits.
AmpC no deterg: blocks E. coli AmpC beta-lactamase in detergent-free assay. Potency, µM (titrated, usually from 57.1 µM), for inactives: at the highest dose activity change, negative = inhibition, hits mostly inhibitors. AID 485341. 0.52% of 330,000 active. AmpC nitrocefin hydrolysis, absorbance 480 nm, 0.0001% Triton. P00811;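 note: potency is the fitted concentration of half-maximal effect; plate controls were no compound for no effect and no enzyme for full effect; nearly all actives have a fitted effect of over 20% in size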
Target sequence (P00811 whole entry, looked up): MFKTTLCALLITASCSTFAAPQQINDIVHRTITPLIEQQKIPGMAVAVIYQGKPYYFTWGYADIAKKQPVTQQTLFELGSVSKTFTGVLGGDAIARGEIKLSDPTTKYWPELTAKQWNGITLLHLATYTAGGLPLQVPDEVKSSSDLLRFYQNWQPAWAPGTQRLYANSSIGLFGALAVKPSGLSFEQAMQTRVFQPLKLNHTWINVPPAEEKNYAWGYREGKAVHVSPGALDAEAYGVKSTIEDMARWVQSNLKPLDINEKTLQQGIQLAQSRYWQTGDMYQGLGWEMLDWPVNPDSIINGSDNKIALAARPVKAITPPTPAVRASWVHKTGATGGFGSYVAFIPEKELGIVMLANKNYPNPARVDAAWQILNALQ
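20 mM phosphate pH 7.0 + 0.01% (detergent screen) or 0.0001% Triton X-100; 5.3 nM AmpC reagent; cpd preinc 15 min RT; nitrocefin (800 uM stock) to start; A480 q20 s × 4 min; Activity was normalised to no-enzyme and no-compound control wells.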
AmpC detergent: AmpC beta-lactamase inhibition with detergent present; P00811; AmpC hydrolysis of nitrocefin, absorbance 480 nm, 0.01% Triton; Potency, µM (highest dose often 114 µM), without a hit: top-dose activity change, negative = inhibition, most hits filed as inhibitors; 0.041% of 370,000 active; AID 485294;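 note: potency is the fitted concentration of half-maximal effect; 0% = no-compound wells and -100% = no-enzyme wells; nearly all actives have a fitted effect of over 25% in size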
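20 mM phosphate pH 7.0 + 0.01% (detergent screen) or 0.0001% Triton X-100; 5.3 nM AmpC reagent; cpd preinc 15 min RT; nitrocefin (800 uM stock) to start; A480 q20 s × 4 min; Activity was normalised to no-enzyme and no-compound control wells.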
Shiga inhibitor: blocks Shiga toxin action in Vero cells; AID 2315; Vero cells, Shiga toxin protein synthesis inhibition reporter; 9.2% of 290,000 active; inhibition, % at 38.7 µM; in the data active = inhibition mostly above about 28%, no sharp cut-off; inactive = mostly below about 43%; note: 0% is about no effect
Cycloheximide cs: counter-screen hit for Shiga toxin inhibitors, cycloheximide | cell reporter, cycloheximide protein synthesis inhibition counterscreen | 12% of 300,000 active | max response, %; in the data active = max response mostly above about 13%, no sharp cut-off; inactive = mostly below about 14%; note: read at 38.3 µM for the half of the compounds with a filed dose; 0% is about no effect
NS1 function inh: blocks influenza NS1 protein function | Potency, µM (highest dose often 46.1 µM), for the others: at the highest dose activity, positive = more growth | 0.4% of 270,000 active | AID 2326; calls by dose curve; note: potency is the fitted concentration of half-maximal effect; actives are rising curves; nearly all actives have a fitted effect of over 50% in size
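Growth recovery, yeast-based: influenza A NS1 expressed in S. cerevisiae causes slow growth, and suppressors are detected by OD600. The parent strain without NS1 is used as positive control.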
The depositor's hits bear a star; [ ] = another dose, or the depositor's remark. Unless noted, calls come from the whole dose curve; as a rule, active = well fitted curve in the direction sought with a large enough effect; inconclusive = small, poorly fitted or top-dose-only effect, or another doubt; inactive = no such curve, though single readings can be large; an effect the other way counts as inactive or inconclusive.

For COc1ccccc1N1CCN(C(=O)CSc2nc3ccccc3o2)CC1 the results were AmpC no deterg 66.8%, AmpC detergent inconclusive, Shiga inhibitor 110.5*, Cycloheximide cs 40.5* and NS1 function inh -68.2%.
For Cc1nc(NC(=O)CSc2nnnn2Cc2ccccc2)sc1C the results were AmpC no deterg -15.8%, AmpC detergent -7.2%, Shiga inhibitor 75.0*, Cycloheximide cs 27.8* and NS1 function inh -8.8%.
For COc1ccccc1CN1CC(C(=O)N2CCC(C(=O)c3ccccc3)CC2)CCC1=O (stereo not drawn) the results were AmpC no deterg 165.2%, AmpC detergent -1.9%, Shiga inhibitor 58.5*, Cycloheximide cs 35.5* and NS1 function inh -19.0%.
Cc1ccc2oc(C(=O)Nc3sc4c(c3C(=O)NCc3cccnc3)CCCC4)cc(=O)c2c1 was read as AmpC detergent 11.8%.
Screening Cc1ccc(CCNC(=O)c2cc3cc4cc(C)ccc4nc3s2)cc1 returned AmpC detergent 24.3%.
For O=C(NCCc1ccccc1F)c1cccc2cccnc12 the results were AmpC no deterg 43.8%, AmpC detergent -1.6%, Shiga inhibitor 82.3*, Cycloheximide cs 52.0* and NS1 function inh -8.3%.
`COc1cccc(C(=O)Nc2nnc(-c3ccc(F)cc3)o2)c1` gave AmpC no deterg -44.2%, AmpC detergent 3.2%, Shiga inhibitor -2.6, Cycloheximide cs 0.7 and NS1 function inh -91.9%.
Screening CCN(CC)S(=O)(=O)c1cc(C(=O)Nc2cc(C)[nH]n2)ccc1Cl returned AmpC no deterg -26.0%, AmpC detergent -8.9%, Shiga inhibitor 117.5*, Cycloheximide cs 66.5* and NS1 function inh -0.4%.
`FC(F)(F)c1ccccc1NC(=S)N/N=C1\CC2CC=CC12` (stereo not drawn) gave AmpC no deterg -28.5%, AmpC detergent -6.3%, Shiga inhibitor 77.1* and Cycloheximide cs 23.2*.
CCOc1ncccc1C(=O)NCc1ccccc1F was read as AmpC no deterg -10.0%, AmpC detergent 4.6%, Shiga inhibitor 13.9, Cycloheximide cs 9.1 and NS1 function inh 1.7%.
CN1CCN(c2ccc(NC(=O)CSc3ccccc3)cc2F)CC1 was read as AmpC no deterg 1.1%, AmpC detergent -12.4%, Shiga inhibitor 61.5*, Cycloheximide cs 49.5* and NS1 function inh -1.1%.
For CCOc1cccc(CN(CC)CC2CCCN(CCc3cccc(OC)c3)C2)c1O (stereo not drawn) the results were AmpC no deterg 63.7%, AmpC detergent -3.6%, Cycloheximide cs 0.9 and NS1 function inh -12.4%.
Screening COc1ccc(NS(=O)(=O)c2cccc(C(=O)NCC(c3cccs3)N3CCOCC3)c2)cc1 (stereo not drawn) returned AmpC no deterg -4.6%.
`COc1ccc(NC(=O)CCOc2ccccc2)cc1` gave AmpC no deterg -37.4%, AmpC detergent -8.1%, Shiga inhibitor 117.0*, Cycloheximide cs 65.3* and NS1 function inh -31.1%.
`CCC(=O)N1c2ccccc2CC1C(=O)NCc1cc(Br)ccc1OC` (stereo not drawn) gave AmpC detergent 8.4%.
For O=C(NCCO)C(=O)NCC(c1ccc2c(c1)OCO2)N1CCOCC1 (stereo not drawn) the results were AmpC detergent 0.3%.
For Cc1cc2c(cc1C)-c1nnnn1C(C)(C)C2 the results were AmpC no deterg -18.5%, AmpC detergent inconclusive, Shiga inhibitor 59.0*, Cycloheximide cs 16.7 and NS1 function inh 1.1%.
`COc1ccc(NC(=O)/C=C/c2ccccc2)cn1` gave AmpC no deterg -19.5%, AmpC detergent -12.0%, Shiga inhibitor 86.1*, Cycloheximide cs 34.7* and NS1 function inh -26.2%.
COc1cccc(NC(=O)NCCCCc2ccccc2)c1 was read as AmpC no deterg -34.7%, AmpC detergent 5.2%, Shiga inhibitor 23.8, Cycloheximide cs 30.7* and NS1 function inh -106.9%.
Screening Cc1ccc(NC(=O)C(OC(=O)c2ccc(F)cc2)c2ccccc2)cc1Cl (stereo not drawn) returned AmpC no deterg -19.9%, AmpC detergent -0.7%, Shiga inhibitor -1.0, Cycloheximide cs 1.9 and NS1 function inh 0.7%.

Source: PubChem BioAssay
